# Results filed as inconclusive are left out. The source made the active and inactive calls. Rule for the calls, unless noted: active = hit-call score of the fitted dose curve at least 0.9, where 1 is the maximum; inactive = score below 0.9.
# What was measured:
# [1] = biological target: Paired box protein Pax-6 (Homo sapiens) (UniProt P26367); experiment: ATG_Pax6_CIS: Attagene CIS-FACTORIAL HepG2 Assay for human Paired Box 6 (PAX6) (AID 2282956); conditions: HepG2 CIS-FACTORIAL PAX6 reporter transcription, RNA readout; actives raise or lower the signal
# In short: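 After twenty-four hours of chemical exposure, transfected HepG2 cells are harvested for RNA. Cis-promoter reporter transcripts are amplified, fluorescently labelled and sized by capillary electrophoresis, with gain and loss of signal scored against DMSO.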
# [2] = ATG_PXRE_CIS: Attagene CIS-FACTORIAL HepG2 Assay for human Pregnane X Receptor Element (PXRE) (AID 2282957); conditions: HepG2 Attagene CIS-FACTORIAL PXRE reporter, mRNA; actives raise or lower the signal
# In short: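 Cells: HepG2, transiently transfected reporter units under cis promoter control. Exposure: 24 h. Detection: reporter mRNA via RT-PCR/CE fluorescence; bidirectional fitting, DMSO-referenced.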
# [3] = ATG_PPRE_CIS: Attagene CIS-FACTORIAL HepG2 Assay for human Peroxisome Proliferator-activated Response Element (PPRE) (AID 2282958); conditions: HepG2 PPRE cis-element reporter, Attagene transcription factor profiling; actives raise or lower the signal
# In short: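 PPRE activity in HepG2: transient cis-reporter transfection, 24 h compound incubation, reporter mRNA by RT-PCR and CE fluorescence; gain/loss fitted against DMSO.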
# [4] = ATG_Sox_CIS: Attagene CIS-FACTORIAL HepG2 Assay for human SRY-box transcription factor (SOX) (AID 2282960); conditions: HepG2 Attagene cis-factorial SOX reporter, mRNA; actives raise or lower the signal
# In short: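 HepG2, cis reporter units, 24 h exposure. Reporter mRNA: RT-PCR → FAM labelling → HpaI → CE fluorescence. Bidirectional fit vs DMSO.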
# [5] = ATG_SREBP_CIS: Attagene CIS-FACTORIAL HepG2 Assay for human Sterol Regulatory Element Binding (SREBP) (AID 2282962); conditions: HepG2 Attagene cis-factorial SREBP reporter, mRNA; actives raise or lower the signal
# In short: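 Twenty-four hours after chemical dosing of transfected HepG2 cultures, reporter RNA was converted to cDNA, amplified, end-labelled with 6-FAM and resolved by capillary electrophoresis. Responses were fitted relative to DMSO.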
# [6] = biological target: Signal transducer and activator of transcription 3 (Homo sapiens) (UniProt P40763); experiment: ATG_STAT3_CIS: Attagene CIS-FACTORIAL HepG2 Assay for human Signal Transducer and Activator of Transcription 3 (STAT3) (AID 2282963); conditions: HepG2, Attagene cis-factorial STAT3 reporter transcription; actives raise or lower the signal
# In short: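 HepG2 cells transiently transfected with cis-element-driven multiple reporter transcription units; after 24 h chemical exposure, reporter mRNA measured by RT-PCR, 6-FAM primer-extension labelling, HpaI digestion and capillary electrophoresis. Bidirectional fitting versus DMSO baseline.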
# [7] = ATG_TCF_b_cat_CIS: Attagene CIS-FACTORIAL HepG2 Assay for human T-Cell-Factor with beta-catenin (TCF/b-cat) (AID 2282965); conditions: HepG2 TCF/beta-catenin cis-reporter transcription, actives raise or lower the signal
# In short: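 In this cis-format system, transfected HepG2 cells report endogenous transcription factor activity. Readout after 24 h exposure is reporter transcript abundance from RT-PCR and capillary electrophoresis, analysed for gain or loss of signal versus DMSO.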
# [8] = ATG_TAL_CIS: Attagene CIS-FACTORIAL HepG2 Assay for human TAL Basal Promoter (AID 2282966); conditions: HepG2 Attagene cis-factorial TAL promoter reporter; actives raise or lower the signal;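 note: background control endpoint measuring basal TAL promoter reporter mRNA not a specific factor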
# In short: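 RT-PCR plus capillary electrophoresis quantifies reporter mRNA induction in transiently transfected HepG2 cells after 24 h chemical treatment. DMSO serves as negative control and baseline for bidirectional fitting.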
# [9] = ATG_TGFb_CIS: Attagene CIS-FACTORIAL HepG2 Assay for human Transforming Growth Factor (TGF) (AID 2282967); conditions: HepG2 Attagene CIS TGFb reporter, mRNA transcription; actives raise or lower the signal
# In short: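 Liver HepG2 line, cis-factorial reporter panel, 24 h dosing. Quantitation: RT-PCR products labeled with 6-FAM, cut with HpaI, resolved by capillary electrophoresis; DMSO-referenced bidirectional analysis.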
# [10] = biological target: Nuclear receptor subfamily 1 group I member 3 (Homo sapiens) (UniProt Q14994); experiment: ATG_CAR_TRANS: Attagene TRANS-FACTORIAL HepG2 Assay for human Constitutive Androstane Receptor (CAR) (AID 2282969; active = hit-call score of the fitted dose curve at least 0.9, where 1 is the maximum;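 note: activators raise reporter mRNA above DMSO so AC50 marks induction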); conditions: HepG2 Attagene TRANS-FACTORIAL CAR reporter
# In short: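 HepG2 cells transiently transfected with multiplexed GAL4-UAS reporter units expressing chimeric NR-Gal4 proteins; compound exposure 24 h. Reporter mRNA measured by RT-PCR, 6-FAM labelling, HpaI digestion and capillary electrophoresis; gain-of-signal fitted against DMSO baseline.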
# [11] = biological target: Steroid hormone receptor ERR1 (Homo sapiens) (UniProt P11474); experiment: ATG_ERRa_TRANS: Attagene TRANS-FACTORIAL HepG2 Assay for human Estrogen-Related Receptor alpha (ERRa) (AID 2282971; active = hit-call score of the fitted dose curve at least 0.9, where 1 is the maximum); conditions: HepG2 Attagene TRANS reporter, ERRa transactivation
# In short: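 Reporter transcripts from ERRa-Gal4 chimera activity measured in transiently transfected human HepG2 cells 24 hours after dosing, using RT-PCR with 6-FAM primer extension, HpaI digestion and capillary electrophoresis; DMSO is baseline.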
# [12] = biological target: X-box-binding protein 1 (Homo sapiens) (UniProt P17861); experiment: ATG_Xbp1_CIS: Attagene CIS-FACTORIAL HepG2 Assay for human X-box Binding Protein 1 (XBP1) (AID 2282972); conditions: HepG2 XBP1 cis-element reporter, Attagene multiplex; actives raise or lower the signal
# In short: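 After a 24-hour chemical exposure of HepG2 cells carrying cis-regulated reporters, reporter mRNA levels are assessed. Quantification uses RT-PCR, 6-FAM labelling and capillary electrophoresis. Gain- or loss-of-signal is fitted against DMSO.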
# [13] = ATG_M_19_TRANS: Attagene TRANS-FACTORIAL HepG2 Assay for M19 Transcription Factor (Internal Marker) (AID 2282974; active = hit-call score of the fitted dose curve at least 0.9, where 1 is the maximum); conditions: HepG2 Attagene TRANS-FACTORIAL M19 internal marker reporter
# In short: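 Transfected HepG2 (GAL4-UAS MRTUs), 24 h compound, TriZol RNA, DNase-treated RT, reporter PCR, FAM label, HpaI digest, CE fluorescence; gain vs DMSO.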
# [14] = ATG_GAL4_TRANS: Attagene TRANS-FACTORIAL HepG2 Assay for GAL4 (Internal Marker) (AID 2282976; active = hit-call score of the fitted dose curve at least 0.9, where 1 is the maximum); conditions: HepG2 Attagene TRANS GAL4 internal marker reporter
# In short: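 In transfected human HepG2 liver cells dosed 24 h, GAL4 reporter mRNA serves as a baseline marker. Detection by RT-PCR with fluorescent capillary electrophoresis, activity fitted upward relative to DMSO.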
# [15] = biological target: Glucocorticoid receptor (Homo sapiens) (UniProt P04150); experiment: ATG_GR_TRANS: Attagene TRANS-FACTORIAL HepG2 Assay for human Glucocorticoid Receptor (GR) (AID 2282978; active = hit-call score of the fitted dose curve at least 0.9, where 1 is the maximum;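 note: activators score as hits since higher reporter transcript over DMSO is fitted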); conditions: HepG2 Attagene TRANS GR reporter, mRNA transcription
# In short: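 After 24 h incubation with test chemical, transfected HepG2 cells were lysed for RNA; reporter cDNA was amplified, FAM-labelled, HpaI-digested and sized on a capillary analyser. Signal gain relative to DMSO was scored.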
# [16] = biological target: Transcription factor Sp1 (Homo sapiens) (UniProt P08047); experiment: ATG_Sp1_CIS: Attagene CIS-FACTORIAL HepG2 Assay for human Specificity Protein 1 (Sp1) (AID 2282961); conditions: HepG2 Sp1 cis-reporter transcription, actives raise or lower the signal
# In short: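 Liver-derived HepG2 cells, cis-element reporter library, 24 h treatment; RNA isolated, cDNA amplified with reporter-specific primers, FAM-labeled fragments sized on capillary analyzer. DMSO baseline, bidirectional curve fit.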
# [17] = ATG_TA_CIS: Attagene CIS-FACTORIAL HepG2 Assay for human TA Basal Promoter (AID 2282964); conditions: HepG2 Attagene CIS-factorial TA basal promoter reporter; actives raise or lower the signal
# In short: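 Background internal-marker endpoint from a 52-component HepG2 cis-reporter panel. Cells treated 24 h; reporter transcripts quantified via RT-PCR and CE fluorescence against DMSO baseline.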
# [18] = ATG_VDRE_CIS: Attagene CIS-FACTORIAL HepG2 Assay for human Vitamin D Receptor Element (VDRE) (AID 2282968); conditions: HepG2 VDRE cis-reporter transcription, actives raise or lower the signal
# In short: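 HepG2 cells transiently transfected with cis-element reporter units, dosed 24 h; reporter mRNA measured by RT-PCR, 6-FAM labeling, HpaI digestion and capillary electrophoresis. Activity fitted bidirectionally against DMSO baseline.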
# [19] = ATG_RORE_CIS: Attagene CIS-FACTORIAL HepG2 Assay for human RAR-related Orphan Receptor Element (RORE) (AID 2282959); conditions: HepG2 Attagene cis-factorial RORE reporter, mRNA; actives raise or lower the signal
# In short: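 A 24-hour exposure of transfected HepG2 hepatoma cells precedes RNA isolation and reporter RT-PCR. Labeled products are digested with HpaI and resolved by capillary electrophoresis, with gain or loss of signal scored relative to DMSO.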
# Sequence of Signal transducer and activator of transcription 3 (Homo sapiens) (P40763 whole entry, looked up): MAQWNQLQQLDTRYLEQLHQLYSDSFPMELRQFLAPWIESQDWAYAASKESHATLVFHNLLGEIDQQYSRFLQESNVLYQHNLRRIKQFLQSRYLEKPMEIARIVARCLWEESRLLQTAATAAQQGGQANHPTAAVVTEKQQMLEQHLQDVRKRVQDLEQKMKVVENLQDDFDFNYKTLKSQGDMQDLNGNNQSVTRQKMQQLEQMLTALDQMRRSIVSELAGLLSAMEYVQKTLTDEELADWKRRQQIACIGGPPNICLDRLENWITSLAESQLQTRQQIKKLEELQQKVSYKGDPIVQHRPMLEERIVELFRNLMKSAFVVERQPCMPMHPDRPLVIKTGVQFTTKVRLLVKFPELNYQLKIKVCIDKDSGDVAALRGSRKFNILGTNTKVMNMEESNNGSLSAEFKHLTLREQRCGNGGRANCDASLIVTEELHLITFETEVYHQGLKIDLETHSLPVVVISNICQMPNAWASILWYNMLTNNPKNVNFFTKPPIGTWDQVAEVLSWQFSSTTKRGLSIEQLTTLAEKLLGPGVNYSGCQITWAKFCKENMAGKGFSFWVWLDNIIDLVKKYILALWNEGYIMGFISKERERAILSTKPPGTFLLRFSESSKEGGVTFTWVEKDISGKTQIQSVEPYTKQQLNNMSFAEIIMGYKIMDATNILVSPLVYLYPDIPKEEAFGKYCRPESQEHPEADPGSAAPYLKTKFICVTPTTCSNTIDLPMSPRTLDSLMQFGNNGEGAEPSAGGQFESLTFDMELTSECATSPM
# Sequence of X-box-binding protein 1 (Homo sapiens) (P17861 whole entry, looked up): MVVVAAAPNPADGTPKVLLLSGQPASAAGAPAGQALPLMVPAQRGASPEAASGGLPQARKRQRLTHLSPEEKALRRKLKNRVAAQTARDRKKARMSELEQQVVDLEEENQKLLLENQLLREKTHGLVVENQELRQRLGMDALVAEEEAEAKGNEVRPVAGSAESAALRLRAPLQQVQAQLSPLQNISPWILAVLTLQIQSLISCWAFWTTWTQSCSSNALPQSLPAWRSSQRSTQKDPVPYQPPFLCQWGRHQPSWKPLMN
# Sequence of Paired box protein Pax-6 (Homo sapiens) (P26367 whole entry, looked up): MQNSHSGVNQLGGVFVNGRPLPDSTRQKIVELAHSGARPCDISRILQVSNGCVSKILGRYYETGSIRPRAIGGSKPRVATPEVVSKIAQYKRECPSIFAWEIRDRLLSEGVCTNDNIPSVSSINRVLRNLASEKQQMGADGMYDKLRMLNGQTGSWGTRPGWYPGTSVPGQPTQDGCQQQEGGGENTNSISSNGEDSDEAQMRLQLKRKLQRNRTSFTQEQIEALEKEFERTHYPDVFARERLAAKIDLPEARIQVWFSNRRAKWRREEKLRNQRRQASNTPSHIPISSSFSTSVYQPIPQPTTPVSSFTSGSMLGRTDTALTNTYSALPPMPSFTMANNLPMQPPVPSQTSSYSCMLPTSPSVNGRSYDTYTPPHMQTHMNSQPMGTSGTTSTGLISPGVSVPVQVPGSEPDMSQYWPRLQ
# Sequence of Glucocorticoid receptor (Homo sapiens) (P04150 whole entry, looked up): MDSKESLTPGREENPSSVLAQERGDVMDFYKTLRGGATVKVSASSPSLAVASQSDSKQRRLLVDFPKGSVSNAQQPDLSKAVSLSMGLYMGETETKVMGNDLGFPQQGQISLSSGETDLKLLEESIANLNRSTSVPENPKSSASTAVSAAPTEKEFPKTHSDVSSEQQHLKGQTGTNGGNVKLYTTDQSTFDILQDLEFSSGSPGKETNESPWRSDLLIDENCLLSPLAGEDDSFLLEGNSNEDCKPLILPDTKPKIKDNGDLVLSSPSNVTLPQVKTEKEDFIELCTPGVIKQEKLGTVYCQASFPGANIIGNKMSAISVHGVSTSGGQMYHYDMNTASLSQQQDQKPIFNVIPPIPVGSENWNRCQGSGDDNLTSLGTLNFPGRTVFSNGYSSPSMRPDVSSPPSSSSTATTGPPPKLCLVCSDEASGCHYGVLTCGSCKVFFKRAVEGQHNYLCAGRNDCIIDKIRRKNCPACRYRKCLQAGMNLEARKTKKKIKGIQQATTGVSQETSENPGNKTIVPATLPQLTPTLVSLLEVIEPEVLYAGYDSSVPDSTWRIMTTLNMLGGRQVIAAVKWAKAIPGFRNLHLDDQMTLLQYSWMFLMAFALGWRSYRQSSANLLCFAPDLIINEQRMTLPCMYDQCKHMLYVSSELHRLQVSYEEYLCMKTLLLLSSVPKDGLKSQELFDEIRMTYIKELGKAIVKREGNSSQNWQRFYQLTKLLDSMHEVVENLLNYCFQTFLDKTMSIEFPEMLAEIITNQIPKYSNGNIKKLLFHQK
# Sequence of Steroid hormone receptor ERR1 (Homo sapiens) (P11474 whole entry, looked up, the tested form may be a part): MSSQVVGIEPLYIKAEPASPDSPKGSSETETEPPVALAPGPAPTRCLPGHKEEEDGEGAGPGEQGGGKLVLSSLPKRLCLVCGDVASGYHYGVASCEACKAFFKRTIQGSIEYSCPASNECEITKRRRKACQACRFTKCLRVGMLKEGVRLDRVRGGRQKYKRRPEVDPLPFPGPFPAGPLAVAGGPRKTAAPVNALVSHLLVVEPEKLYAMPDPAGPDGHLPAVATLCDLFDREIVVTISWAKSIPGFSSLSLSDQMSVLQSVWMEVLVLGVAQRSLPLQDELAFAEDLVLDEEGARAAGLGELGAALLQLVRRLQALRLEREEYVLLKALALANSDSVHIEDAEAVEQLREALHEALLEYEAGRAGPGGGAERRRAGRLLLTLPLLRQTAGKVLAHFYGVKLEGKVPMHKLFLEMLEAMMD
# Sequence of Transcription factor Sp1 (Homo sapiens) (P08047 whole entry, looked up, the tested form may be a part): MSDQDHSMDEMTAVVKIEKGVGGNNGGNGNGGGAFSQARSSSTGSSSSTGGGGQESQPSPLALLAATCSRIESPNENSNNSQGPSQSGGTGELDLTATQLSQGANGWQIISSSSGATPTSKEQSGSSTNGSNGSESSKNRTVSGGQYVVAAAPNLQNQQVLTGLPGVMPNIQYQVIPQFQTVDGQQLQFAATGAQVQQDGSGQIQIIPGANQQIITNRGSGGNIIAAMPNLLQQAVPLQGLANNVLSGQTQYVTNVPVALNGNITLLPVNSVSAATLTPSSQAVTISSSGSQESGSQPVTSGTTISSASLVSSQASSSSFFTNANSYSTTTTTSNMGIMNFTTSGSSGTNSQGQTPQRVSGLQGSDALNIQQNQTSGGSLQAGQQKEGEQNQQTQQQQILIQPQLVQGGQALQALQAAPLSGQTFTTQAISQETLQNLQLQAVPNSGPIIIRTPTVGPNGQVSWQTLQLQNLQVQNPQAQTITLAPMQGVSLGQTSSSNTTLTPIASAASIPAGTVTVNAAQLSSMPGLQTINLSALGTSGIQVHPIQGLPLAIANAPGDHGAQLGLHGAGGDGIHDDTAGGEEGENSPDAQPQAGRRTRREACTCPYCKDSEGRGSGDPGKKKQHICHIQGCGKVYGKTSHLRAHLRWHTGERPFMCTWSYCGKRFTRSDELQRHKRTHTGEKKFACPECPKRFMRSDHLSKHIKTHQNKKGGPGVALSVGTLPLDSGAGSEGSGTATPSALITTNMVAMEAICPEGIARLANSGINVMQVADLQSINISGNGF
# Sequence of Nuclear receptor subfamily 1 group I member 3 (Homo sapiens) (Q14994 whole entry, looked up, the tested form may be a part): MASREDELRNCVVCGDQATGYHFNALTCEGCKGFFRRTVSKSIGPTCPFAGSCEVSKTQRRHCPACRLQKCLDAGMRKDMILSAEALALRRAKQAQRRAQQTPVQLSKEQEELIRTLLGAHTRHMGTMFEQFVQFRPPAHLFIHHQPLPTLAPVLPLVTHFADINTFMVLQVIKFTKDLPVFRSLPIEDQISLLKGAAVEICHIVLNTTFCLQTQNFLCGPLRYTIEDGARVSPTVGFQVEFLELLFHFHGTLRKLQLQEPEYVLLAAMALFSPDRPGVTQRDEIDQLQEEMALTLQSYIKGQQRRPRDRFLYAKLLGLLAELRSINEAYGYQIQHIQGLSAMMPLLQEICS
structure (smiles),measurement,setting,value
CS(=O)(=O)c1ccc(C2=C(c3ccccc3)C(=O)OC2)cc1,outcome,[1],inactive
same,AC50,[2],20.1 µM (active)
same,outcome,[3],inactive
same,outcome,[4],inactive
same,outcome,[5],inactive
same,outcome,[6],inactive
same,outcome,[7],inactive
same,outcome,[8],inactive
same,outcome,[9],inactive
same,outcome,[10],inactive
same,outcome,[11],inactive
same,outcome,[12],inactive
same,outcome,[13],inactive
same,outcome,[14],inactive
same,outcome,[15],inactive
NCCNc1cccc2ccccc12,AC50,[1],100 µM (active)
same,outcome,[2],inactive
same,AC50,[3],99.2 µM (active)
same,outcome,[4],inactive
same,outcome,[16],inactive
same,outcome,[6],inactive
same,outcome,[17],inactive
same,AC50,[7],49.8 µM (active)
same,outcome,[8],inactive
same,outcome,[9],inactive
same,AC50,[18],155 µM (active)
same,AC50,[12],161 µM (active)
same,outcome,[15],inactive
COc1ccccc1N=Nc1c(S(=O)(=O)O)cc2cc(S(=O)(=O)O)cc(NC(C)=O)c2c1O,outcome,[1],inactive
same,AC50,[2],25.7 µM (active)
same,outcome,[19],inactive
same,outcome,[4],inactive
same,outcome,[16],inactive
same,outcome,[5],inactive
same,outcome,[6],inactive
same,outcome,[17],inactive
same,outcome,[7],inactive
same,outcome,[8],inactive
same,outcome,[9],inactive
same,outcome,[18],inactive
same,outcome,[11],inactive
same,outcome,[12],inactive
same,outcome,[13],inactive
same,outcome,[15],inactive

# Source: PubChem BioAssay (EPA / NIEHS)
